40 compounds from PubChem BioAssay (Tox21) can be followed below.

The structures appear in SMILES notation. Inconclusive results are not listed. A call without a number means that no potency is given here. Activity calls are given as the source filed them. The call rests on the fitted dose curve.

The target of the assay is D(2) dopamine receptor (Homo sapiens) (UniProt P14416). Description: Dopamine D2 receptor (DRD2) small molecule agonists, cell-based qHTS assay (AID 1963594). Further: nearly all actives have a fitted effect of over 35% in size. Conditions: HEK293-DRD2 cAMP HTRF, agonist mode, 30 min; series mostly up to 92.4 µM; activation: at the top concentration. The source says: National Center for Advancing Translational Sciences [NCATS]
Chain of D(2) dopamine receptor (Homo sapiens) (P14416 whole entry, looked up): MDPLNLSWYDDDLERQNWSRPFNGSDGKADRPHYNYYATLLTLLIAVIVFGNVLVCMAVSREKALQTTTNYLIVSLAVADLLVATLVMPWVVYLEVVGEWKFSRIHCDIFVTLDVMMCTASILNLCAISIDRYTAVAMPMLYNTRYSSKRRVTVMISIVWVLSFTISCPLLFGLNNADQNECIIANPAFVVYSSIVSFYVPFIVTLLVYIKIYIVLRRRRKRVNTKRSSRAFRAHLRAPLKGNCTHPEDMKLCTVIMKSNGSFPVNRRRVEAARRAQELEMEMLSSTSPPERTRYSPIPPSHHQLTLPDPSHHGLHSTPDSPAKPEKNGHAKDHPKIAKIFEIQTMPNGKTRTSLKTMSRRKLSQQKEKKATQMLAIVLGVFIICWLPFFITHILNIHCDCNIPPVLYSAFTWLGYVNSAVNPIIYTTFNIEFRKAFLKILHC
Division of Preclinical Innovation [DPI]
U.S. Environmental Protection Agency [EPA]
National Institutes of Environmental Health Sciences [NIEHS]
National Toxicology Program [NTP]
U.S. Food and Drug Administration [FDA]
DRD2 is the D2 subtype of the dopamine receptor, which is coupled to Gi subtype of G protein-coupled receptor. This G protein-coupled receptor inhibits adenylyl cyclase activity. The DRD2-HEK293 cell line stably expressing D2 dopamine receptor can be used for screening agonists and antagonists of interactions between D2 and its ligands. The Hek293-DRD2 cAMP assay is based on HTRF technology. It measures changes of cAMP accumulation in response to Gi coupled GPCR activation or inhibition.
Tox21 Assay Protocol Summary:
DRD2-Hek293 cells were dispensed at 600 cells/3uL/well in 1536-well white plates using a Multidrop Dispenser. After the assay plates were incubated at a 37 C/5% CO2 incubator for 24 h, 1 uL of Ro20-1724 at final concentration of 0.1 mM was transferred to the assay plate by a Flying Reagent Dispenser. Following Ro20-1724 addition, 23 nL of compound dissolved in DMSO, positive controls or DMSO only was added to the assay plates via Wako pintool station. The assay plates were incubated at room temperature for 10 min. Next, 1 uL of NKH477 at 200nM was added into the plates. After the assay plates were incubated at room temperature for an additional 30 min, 2.5 ul/well of cAMP-d2 and 2.5 ul/well of anti-cAMP-cryptate were added respectively into the assay plates using a Flying Reagent Dispenser. The plates were incubated at room temperature for 1 h. The fluorescence intensity in the plates was measured at 340 nm excitation and 665 & 620 nm emission by an Envision plate reader.
On the technique in general: In qHTS, concentration-response curves come from the screen itself.
For the compound `COc1ccc2c3c1O[C@H]1[C@H](O)CC[C@H]4[C@@H](C2)N(C)CC[C@@]341`, the “activation” value is -4.48% (inactive).

As for `CCCCCCCCCc1ccc(O)cc1`, the Potency entry is “inactive”.

Regarding `CCN(CCO)CCO`, the “activation” value was -0.296% (inactive).

For the compound `CC(C)OC(=O)Nc1ccccc1`, the Potency result is “inactive”.

In the case of `O=C(CCl)c1ccccc1`, the Potency result was “inactive”.

Take `CNC(=O)NC(O)C(Cl)(Cl)Cl` (stereo not given): the “activation” value was 12.7% [at 42.5 µM] (inactive).

On to `Clc1ccc(Cl)c(Cl)c1`, for which the Potency result is “inactive”.

`O=S(=O)(Cl)Cl`: the “activation” value is -4.15% (inactive).

With `CC(=[OH+])/C=C(/C)[O-].CC(=[OH+])/C=C(\C)[O-].CC(=[OH+])/C=C(\C)[O-].[Fe]`, the “activation” value was 1.23% (inactive).

Consider `Clc1cnc(Oc2ccc(Oc3ncc(Cl)cc3Cl)cc2)c(Cl)c1`, for which the Potency result is “inactive”.

`CN(C)[C@@H]1C(=O)C(C(N)=O)=C(O)[C@@]2(O)C(=O)C3=C(O)c4c(O)cccc4[C@@](C)(O)[C@H]3[C@H](O)[C@@H]12`: the Potency entry was “inactive”.

On to `CC(=O)C=C(C)C`, for which the Potency entry was “inactive”.

Turning to `O=C(O)C(Cl)Cl`, the Potency result was “inactive”.

In the case of `C=CC(=O)OCCCCCC(C)C`, the Potency result is “inactive”.

`CCCCCCC#N`: the “activation” value is -5.37% (inactive).

For the compound `C[N+](=O)[O-]`, the “activation” value was -3.74% (inactive).

On to `CCCCCCCCCCCC(=O)O`, for which the Potency result was “inactive”.

On to `COc1ccc(N)cc1N`, for which the “activation” value is -0.452% [at 42.5 µM] (inactive).

Consider `Brc1c(Br)c(Br)c(Oc2c(Br)c(Br)c(Br)c(Br)c2Br)c(Br)c1Br`, for which the activation is 4.7% [at 19 µM] (inactive).

Take `CC(C)(N)Cc1ccccc1Cl`: the “activation” value was 6.71% [at 42.5 µM] (inactive).

On to `Cc1ncc2n1-c1ccc(Cl)cc1C(c1ccccc1F)=NC2`, for which the “activation” value was -0.0279% [at 42.5 µM] (inactive).

Turning to `C=CC(N)=O`, the Potency entry was “inactive”.

Regarding `Cc1cccc(C)c1NC(=O)CN1CCCC1=O`, the Potency result was “inactive”.

Take `O=S(=O)(c1ccc(O)cc1)c1ccc(O)cc1`: the Potency result was “inactive”.

In the case of `N#CC(Br)Br`, the Potency result is “inactive”.

Regarding `CS(=O)(=O)Cl`, the “activation” value was -6.57% (inactive).

Consider `CCC(=O)O[C@H]1CC[C@H]2[C@@H]3CCC4=CC(=O)CC[C@]4(C)[C@H]3CC[C@]12C`, for which the Potency entry is “inactive”.

For the compound `CCN(CC)CCN1C(=O)CN=C(c2ccccc2F)c2cc(Cl)ccc21`, the “activation” value is -13% [at 42.5 µM] (inactive).

`CC(C)(C)OOC(=O)c1ccccc1`: the Potency entry was “inactive”.

With `CC(C)(O)C#N`, the Potency entry was “inactive”.

In the case of `CC1CC(CC2CCC(N)C(C)C2)CCC1N` (stereo not given), the “activation” value is -0.421% (inactive).

For the compound `O=C/C=C/c1ccccc1`, the Potency entry was “inactive”.

On to `CC(=O)CCC(C)=O`, for which the “activation” value was -0.047% (inactive).

Turning to `CCCBr`, the “activation” value is -3.42% (inactive).

`CCCCCCCCCCCCCCCCn1cc[n+](C)c1`: the Potency result is “inactive”.

On to `OCCSSCCO`, for which the “activation” value was -0.728% (inactive).

As for `C=CC(C)=O`, the “activation” value is -5.6% (inactive).

`Oc1ccc(-c2ccccc2)cc1`: the Potency entry is “inactive”.

Turning to `CCCC[N+]1(C)CCCC1`, the Potency entry is “inactive”.

With `CC(C)(C1CCC(O)CC1)C1CCC(O)CC1` (stereo not given), the “activation” value was 0.749% (inactive).
